Experimental data published in PubChem BioAssay AID686979 (National Center for Advancing Translational Sciences (NCATS), 2013).
Out of some 420,000 compounds screened, about 50,000 (12%) were called active. Roughly 26% stayed inconclusive and do not appear here. The sample as a whole holds a higher share of actives than the screen did. A number with no mark means an inactive call. The call rests on the fitted dose curve; in most records, active means well fitted inhibition curve with a large enough effect; inconclusive means small, poorly fitted or top-dose-only effect; inactive means flat fitted curve, though single readings scatter.

Assay: qHTS for Inhibitors of human tyrosyl-DNA phosphodiesterase 1 (TDP1): qHTS in cells in presence of CPT; further: nearly all actives have a fitted effect of over 55% in size
Conditions: chicken DT40 Tdp1-/-;hTDP1 cells + 20 nM CPT, ATP luminescence, 48 h; series mostly up to 46.2 µM; activity change, negative = growth inhibition: at the top concentration
Procedure, shortened: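 Cell growth measured by CellTiter-Glo luminescence after a minimum 48 h, 37 C compound exposure with 20 nM CPT in Tdp1-knockout DT40 cells stably expressing hTDP1, seeded 400/well; qHTS titration format.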
On the % scale 0 is the no-effect control and ±100 the full control effect; potency means the concentration at half of the fitted maximal effect.

| Structure (SMILES) | activity change, negative = growth inhibition | Potency |
| --- | --- | --- |
| O=C(O)c1ccc(/C=N/NC(=S)NCc2ccccc2)cc1 | 5.08% |  |
| Nc1cc2c(cc1Br)-c1ccc(F)cc1C2=O | -14.1% |  |
| CCCCNC(=O)C1CCCNC1=O (stereo not given) | -27.3% |  |
| CCCc1c(C)nc2c(Br)cccc2c1Cl | -1.98% |  |
| COc1cc2c(cc1OC)CN(C(=O)c1cc(=O)c3ccccc3o1)CC2 |  | 4.11 µM (active) |
| Cc1cccc(N2C(=O)c3ccc(C(=O)Nc4cccc(C(=O)O)c4)cc3C2=O)c1 | -4.27% |  |
| COC(=O)c1scc(S(=O)(=O)C(C)(C)C)c1-n1cccc1 | -11.3% |  |
| COc1ccc2c(CN3CCN(S(=O)(=O)c4cccs4)CC3)cc(=O)oc2c1 | -24.3% |  |
| CCOc1ccc(CNC(=O)c2cc(=O)[nH]c3ccc(S(=O)(=O)N4CCCCC4)cc23)cc1 | 6.67% |  |
| COc1cc(/C=C/C(=O)Nc2ccc(OC)c(S(=O)(=O)N3CCOCC3)c2)ccc1OCC#N | -29% |  |
| CSc1nsc(SCC(=O)Nc2cc(C(=O)O)ccc2C)n1 | -9.95% |  |
| COc1ccc(C2CC(c3cccs3)=NN2C(=O)CCC(=O)O)cc1OC (stereo not given) | 6% |  |
| O=C(Nc1ccc(F)cc1)N1CCCC(c2nc3c(nnn3Cc3ccccc3Cl)c(=O)[nH]2)C1 (stereo not given) |  | 20.6 µM (active) |
| CCc1ccc(C(=O)OCC(=O)Nc2cccc(S(=O)(=O)NC3=NCCCCC3)c2)cc1 | 8.22% |  |
| CC(C)(C)C(=O)CSc1nc2ccccc2o1 | 10.3% |  |
| COc1ccccc1N1CCN(C(=O)c2ccc(NC3=NC4CS(=O)(=O)CC4S3)cc2)CC1 (stereo not given) | -12.7% |  |
| N=C(N)SCc1cccc2ccccc12 |  | 18.4 µM (active) |
| COC(=O)C1=C(N)Oc2c(oc(CO)cc2=O)C1c1c(F)cccc1Cl (stereo not given) | -3.14% |  |
| O=C(COc1ccc(/C=N/NS(=O)(=O)c2ccccc2)cc1)NCCc1ccccc1 | -22.2% |  |
| Cc1ccccc1NCC(=O)N/N=C\c1ccc([N+](=O)[O-])s1 |  | 8.2 µM (active) |
| Cc1ccc(S(=O)(=O)N(Cc2ccc(Cl)cc2)c2ccccc2C(=O)NCc2cccnc2)cc1 |  | 18.4 µM (active) |
| COc1ccc(NC(=O)c2cnc(Nc3ccc(C)c(Cl)c3)c3ccccc23)cc1OC | -3.58% |  |
| COc1ccc(C(=O)OCC(=O)N2CC(=O)Nc3ccccc32)cc1Br | -8.62% |  |
| CS(=O)(=O)N1CCN(C(=O)c2cc3ccccc3oc2=O)CC1 | 1.63% |  |
| CN(C)/C=C(\C#N)C(=O)c1cccnc1Oc1ccc(F)cc1F | -19.9% |  |

| Structure (SMILES) | activity change, negative = growth inhibition | Potency |
| --- | --- | --- |
| Cc1ccc2c(c1)N(CC(=O)N1CCCC(C)C1)C(=O)CO2 (stereo not given) | 2.29% |  |
| CC12CCC(C(=O)N(c3cccc(Cl)c3)C1=O)C2(C)C (stereo not given) | -5.89% |  |
| CCCC(C)C(=O)Nc1ccc(NC(C)=O)cc1 (stereo not given) | -2.66% |  |
| Cc1cccc(N(CC(=O)N2CCCC2)S(C)(=O)=O)c1C | -0.939% |  |
| Cc1ccc(NC(=O)c2ccn(C(=O)Nc3ccccc3)n2)c(C)c1 | -14.8% |  |
| O=c1cc(COc2cccc(C(F)(F)F)c2)nc2sc3c(n12)CCCC3 | -5.15% |  |
| Cc1nc2nc[nH]n2c(=O)c1NC(=O)c1cccc(OCC(C)C)c1 | -5.85% |  |
| C=CCn1c(=O)c(C(=O)Nc2ncccc2O)c(O)c2ccccc21 | 20.6% |  |
| CCNc1nc(NCC)nc(N/N=C/c2ccc(O)c(OC)c2)n1 | -23% |  |
| COc1cc(C(=O)NCc2ccncc2)cc(Br)c1OCc1ccccc1 |  | 18.4 µM (active) |
| O=C(NC1CCC(O)CC1)c1ccccc1OCc1ccc(F)cc1 (stereo not given) | -15% |  |
| CCc1nc2onc(C)c2c(=O)n1CC(=O)O | 27.9% |  |
| Cc1nn(CC(=O)Nc2ccc(F)cc2)c(=O)c2ccccc12 | 0.617% |  |
| COc1cccc(-c2ccc(SCC(=O)N3CCN(c4ccccc4)CC3)nn2)c1 |  | 16.4 µM (active) |
| CC(C)(C)C(=O)/C(C#N)=C/c1ccc(O)cc1 | -4.28% |  |
| O=S(=O)(Nc1ccc(OC(F)(F)F)cc1)c1cccc2nonc12 | -1.77% |  |
| CCOC(=O)CN1C(=O)C(O)(CC(=O)c2ccccn2)c2ccccc21 (stereo not given) |  | 5.8 µM (active) |
| CCc1cc2c(=O)c(-c3nc4ccccc4n3C)c(CCCC(=O)O)oc2cc1OC(=O)C(C)(C)C | 4.25% |  |
| COc1ccc(N2CCN(C(C)=C3C(=O)c4ccccc4C3=O)CC2)cc1 | -17.9% |  |
| Cc1ccsc1-c1cc(C(=O)O)c2c(ccc3ccccc32)n1 | 10.3% |  |
| COc1ccccc1NC(=O)CSc1nnc(Cn2nnc(-c3ccccc3)n2)n1-c1ccccc1 |  | 18.4 µM (active) |
| COc1ccc(C(=O)Nc2ccc(N3CCC(C)CC3)cc2)cc1Br | 8.77% |  |
| O=C(N/N=C/c1coc2ccccc2c1=O)c1cc2ccccc2o1 | -2.89% |  |
| CCC(C)N(C(=O)Cn1nc(C)c([N+](=O)[O-])c1C)C1CCS(=O)(=O)C1 (stereo not given) | 4.68% |  |
| COC(=O)C(C)Sc1nc2c(c(=O)n(C)c(=O)n2C)n1Cc1cccc(C)c1 (stereo not given) | -18.2% |  |

| Structure (SMILES) | activity change, negative = growth inhibition | Potency |
| --- | --- | --- |
| CC(=O)N1CCN(CC(=O)Nc2ccc(C)c(F)c2)CC1 | -19.2% |  |
| COc1ccc2oc(=O)c(C(=O)N3CCN(c4ccccc4F)CC3)cc2c1 | -26.6% |  |
| COc1ccc(N(CC(=O)Nc2ccc(F)c(F)c2)S(=O)(=O)c2c(C)[nH]c(=O)[nH]c2=O)cc1 | 2.44% |  |
| O=C(Nc1ccccc1C(=O)O)c1ccc(N2C(=O)C3CC=CCC3C2=O)cc1 (stereo not given) | 6.38% |  |
| CN(CC(=O)O)S(=O)(=O)c1ccc2oc3ccccc3c2c1 | 6.87% |  |
| Cc1cc(C(=O)N2CCCC2(C)C(=O)O)c(C)o1 (stereo not given) |  | inactive |
| COC(C[C@@H](O)C[C@H](O)[C@H](C)OCc1ccccc1)OC | -2.51% |  |
| O=S(=O)(Nc1ccc(O)c2ccccc12)c1ccc(OC(F)(F)F)cc1 |  | 13 µM (active) |
| O=C(COC(=O)c1c2c(nc3ccccc13)CCCC2)c1ccc(Br)s1 |  | 8.2 µM (active) |
| C1CC1Cc1noc(CN2CCN(CC3CC3)CC2)n1 | -3.85% |  |
| O=C(N/C(=C\c1ccc([N+](=O)[O-])cc1)C(=O)N1CCCCC1)c1ccco1 | 1.48% |  |
| Cc1ccc(S(=O)(=O)N(CCCN(C)C)Cc2ccc3c(c2)OCO3)cc1 |  | 16.4 µM (active) |
| CC(=O)Oc1ccc(N(C(C)=O)S(=O)(=O)c2ccc3ccccc3c2)cc1Br | -21.1% |  |
| Cc1ccc(C(=O)Nc2cccc3ncccc23)cc1[N+](=O)[O-] | -22.8% |  |
| COc1ccccc1C(=O)N1C(CC(=O)Nc2ccccc2C)C(=O)NC2CCCCC21 (stereo not given) | -19% |  |
| COc1ccc(/C=C(\NC(=O)c2ccccc2)C(=O)NCCN2CCOCC2)cc1OC | 10.4% |  |
| C=CCN(CC=C)S(=O)(=O)c1ccc(C(=O)Nc2nc3c(s2)CCc2ccccc2-3)cc1 |  | 16.4 µM (active) |
| FC(F)(F)c1cccc(Cc2noc(CN3CCC(N4CCCCC4)CC3)n2)c1 | -18.7% |  |
| CCCCOC(=O)Cn1c(=O)n(CC(=O)OCCCC)c2cc(C)ccc21 | -31.3% |  |
| O=C(CN1CCN(Cc2ccccc2)CC1)Nc1ccc(F)c(F)c1 | -6.89% |  |
| COc1ccccc1NC1=NC(c2ccc(Cl)cc2)N=C(N)N1 (stereo not given) |  | 5.17 µM (active) |
| COCCNc1ncnc2c1nc1n2CCCC1 | -12.6% |  |
| CCN(CC)CCN(C)C(c1ccnc2ccccc12)c1nnnn1-c1ccc2c(c1)OCCO2 (stereo not given) | -31.6% |  |
| N#CCSc1nc2c(c(=O)n1Cc1ccccc1)C1(CCCC1)Cc1ccccc1-2 |  | 16.4 µM (active) |
| Cc1cc(=O)oc2cc(OC(C)C(=O)NCCc3ccc(S(N)(=O)=O)cc3)ccc12 (stereo not given) | -6.95% |  |

| Structure (SMILES) | activity change, negative = growth inhibition | Potency |
| --- | --- | --- |
| COCCNc1nnc(SCC(=O)NNC(=O)c2ccco2)s1 | -0.281% |  |
| CCCCNC(=O)OCCSCCS(=O)(=O)c1ccc(Cl)cc1 | 0.699% |  |
| COc1ccc(S(=O)(=O)N(C)C[C@H]2OCc3cnnn3CCCC(=O)N([C@H](C)CO)C[C@H]2C)cc1 | -22.7% |  |
| CC1=C(C(=O)N(C)C)CC(CC(=O)NCCN2CCOCC2)C(=O)N1Cc1ccccc1 (stereo not given) | 1.27% |  |
| COc1ccc(Nc2ccc3ccccc3c2)cc1 | -8.39% |  |
| CCCCN1C(=O)c2ccc(C(=O)Nc3ccc(S(=O)(=O)N(C)C)cc3)cc2C1=O | -24.7% |  |
| CC(C)CN(Cc1c(O)ccc2c(=O)c(-c3ccccc3)coc12)CC(C)C |  | 5.17 µM (active) |
| COc1ccc(-c2cc(NC=O)c3ncc(-c4cccc(C(=O)N(C)C)c4)n3c2)c(OC)c1 |  | 23.1 µM (active) |
| Cc1cccc(NC(=O)CN2C(=O)c3ccccc3C2=O)c1C | 6.02% |  |
| O=C(COC(=O)c1ccccc1)Nc1ccccc1Sc1ccccc1 | -2.56% |  |
| CN(/N=C/c1ccccc1)C(=S)c1ccccc1 | -24.4% |  |
| COc1ccc(-c2ccc(Nc3ccc(S(=O)(=O)N4CCCC4)cc3)nn2)cc1OC |  | 16.4 µM (active) |
| CC1CCCN(c2cc3c(cc2F)c(=O)c(S(=O)(=O)c2cccc(Cl)c2)cn3Cc2ccccc2)C1 (stereo not given) | 0.498% |  |
| CC(=O)Nc1ccc(S(=O)(=O)NC(C)C(=O)OCCOc2ccc(F)cc2)cc1 (stereo not given) | -20.5% |  |
| CC(NC(=O)CCCC1CCCCC1)c1ccc(S(N)(=O)=O)cc1 (stereo not given) | 9.33% |  |
| COc1ccc(C)cc1-n1c(-c2ccc(C)cc2)cc2c1CC(C)(C)CC2=O |  | 8.2 µM (active) |
| CCCCCCCNC(=O)C1(CC2CC(c3cccc(Br)c3)=NO2)CCN(C(=O)c2cc(OCC)c(OCC)c(OCC)c2)CC1 (stereo not given) |  | 23.1 µM (active) |
| O=c1c2ccccc2nnn1CSc1nnnn1-c1ccccc1 | -19.1% |  |
| O=C(Nc1ccc2nc(SCC(=O)N3CCCc4ccccc43)sc2c1)c1ccc(F)cc1 |  | 5.8 µM (active) |
| O=C(CCC(=O)Nc1ccccc1)N/N=C/c1ccccc1F | 15.4% |  |
| CCOc1ccc(OCC)c(NC(=O)CCS(=O)(=O)c2ccc(C)cc2)c1 | -26.2% |  |
| O=C(O)C(O)[C@@](O)(Cc1ccc(O)cc1)C(=O)O (stereo not given in full) | -10.6% |  |
| CCOc1ccc(NC(=O)CC2C(=O)N(c3cccc(OC)c3)C(=O)N2C2CCCCC2)cc1 (stereo not given) | -29% |  |
| O=C(NCc1ccccc1)c1cc(-c2cccc(Cl)c2)on1 | -18.1% |  |
| C=CCNCCCCOc1ccccc1 | -25.9% |  |
